Several values for one entry are separate records, joined by “and”; a condition that tells them apart may be missing. Equal entries are not always repeated. In all, about 5,500 compounds went through this assay and about 2,000 (36%) were called active. Another 18% or so got no clear call; they are omitted. Rule as the data show it: active = normalized growth mostly below about 0.91 (no sharp cut-off); inconclusive = no clear call, values can overlap the other calls; inactive = mostly above about 0.92. The list shows a part of the results.
Experiment: chemical genetic growth profiling, strain panel (AID 1159580);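 also: tested at 20 µM; growth read once vehicle control cultures reached saturation at 30 °C; 1 = growth at the plate median or of vehicle wells; lower values mean less growth of the strain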
Conditions: S. cerevisiae deletion strains, growth OD

Measured: normalized growth

O=[N+]([O-])c1cc(O)c(O)c([N+](=O)[O-])c1
inactive: locus YAL021C, strain ccr4, active compounds read low 1.01 | locus YAL026C, strain drs2, active compounds read low 1.01 | locus YAL030W, strain snc1, active compounds read low 1.02 | locus YAL040C, strain CLN3, active compounds read low 0.986 | locus YBL061C, strain skt5, active compounds read low 1.01 | locus YBR009C, strain hhf1, active compounds read low 1.07 | locus YBR021W, strain FUR4, active compounds read low 0.953 | locus YBR023C, strain chs3, active compounds read low 1.03 | locus YBR171W, strain sec66, active compounds read low 1.01 | locus YBR229C, strain ROT2, active compounds read low 1.01 | locus YBR231C, strain swc5, active compounds read low 0.983 | locus YBR279W, strain paf1, active compounds read low 1.03 | locus YCL011C, strain gbp2, active compounds read low 1.03 | locus YCL016C, strain dcc1, active compounds read low 1.05 | locus YCL029C, strain bik1, active compounds read low 0.984 | locus YCL061C, strain MRC1 (second series), active compounds read low 0.993 | locus YCL061C, strain MRC1, active compounds read low 1.03 | locus YCL069W, strain vba3, active compounds read low 1.01 | locus YCR088W, strain abp1, active compounds read low 1 | locus YDL005C, strain med2, active compounds read low 1.02 | locus YDL035C, strain GPR1, active compounds read low 1 | locus YDL040C, strain nat1, active compounds read low 1.02 | locus YDL074C, strain BRE1, active compounds read low 1.01 | locus YDL101C, strain DUN1, active compounds read low 1.01 | locus YDL185W, strain tfp1, active compounds read low 0.967 | locus YDL192W, strain arf1, active compounds read low 0.988 | locus YDR001C, strain nth1, active compounds read low 0.998 | locus YDR069C, strain doa4, active compounds read low 0.996 | locus YDR101C, strain arx1, active compounds read low 0.997 | locus YDR137W, strain rgp1, active compounds read low 0.982 | locus YDR150W, strain NUM1, active compounds read low 1.01 | locus YDR159W, strain sac3, active compounds read low 0.957 | locus YDR162C, strain NBP2, active compounds read low 0.999 | locus YDR195W, strain ref2 0.992 | locus YDR297W, strain sur2, active compounds read low 1.01 | locus YDR318W, strain mcm21, active compounds read low 0.987 | locus YDR334W, strain swr1, active compounds read low 1.01 | locus YDR335W, strain msn5, active compounds read low 1.01 | locus YDR363W, strain ESC2, active compounds read low 1.06 | locus YDR388W, active compounds read low 0.978 | locus YDR392W, strain spt3, active compounds read low 1.08 | locus YDR502C, strain sam2, active compounds read low 1 | locus YEL003W, strain gim4, active compounds read low 1.02 | locus YEL037C, strain rad23, active compounds read low 1.01 | locus YEL061C, strain CIN8 (second series), active compounds read low 1 | locus YEL061C, strain CIN8, active compounds read low 1 | locus YER002W, strain NOP16, active compounds read low 0.996 | locus YER015W, strain faa2, active compounds read low 1.01 | locus YER016W, strain bim1, active compounds read low 0.995 | locus YER110C, active compounds read low 0.99 | locus YER111C, strain swi4, active compounds read low 1 | locus YER155C, strain BEM2 (second series), active compounds read low 0.992 | locus YER155C, strain BEM2, active compounds read low 0.993 | locus YER167W, strain BCK2, active compounds read low 1.02 | locus YFR010W, strain ubp6, active compounds read low 1.01 | locus YGL078C, strain dbp3, active compounds read low 0.976 | locus YGL086W, strain mad1, active compounds read low 1 | locus YGL167C, strain pmr1, active compounds read low 1.02 | locus YGL173C, strain kem1, active compounds read low 1.01 | locus YGL227W, strain vid30, active compounds read low 1.01 | locus YGL240W, strain doc1, active compounds read low 0.998 | locus YGL248W, strain PDE1, active compounds read low 1.03 | locus YGL253W, strain hxk2, active compounds read low 0.959 | locus YGR078C, strain PAC10, active compounds read low 1.01 and 0.977 | locus YGR135W, strain pre9, active compounds read low 0.969 | locus YGR229C, strain SMI1, active compounds read low 0.983 | locus YGR252W, strain gcn5, active compounds read low 0.849 | locus YHR013C, strain ard1, active compounds read low 1.05 | locus YHR027C, strain rpn1, active compounds read low 1.01 | locus YHR030C, strain SLT2, active compounds read low 0.996 | locus YHR079C, strain IRE1 (second series), active compounds read low 0.994 | locus YHR094C, strain hxt1, active compounds read low 0.972 | locus YHR129C, strain ARP1, active compounds read low 1 | locus YHR142W, strain chs7, active compounds read low 1.01 | locus YHR200W, strain rpn10, active compounds read low 0.991 | locus YIL066C, strain RNR3, active compounds read low 1.01 | locus YIL073C, strain SPO22, active compounds read low 0.99 | locus YIL125W, strain kgd1, active compounds read low 0.972 | locus YIR030C, strain dcg1, active compounds read low 0.976 | locus YJL092W, strain hpr5, active compounds read low 1.02 | locus YJL095W, strain BCK1 (second series), active compounds read low 1.02 | locus YJL095W, strain BCK1, active compounds read low 0.987 | locus YJL115W, strain asf1, active compounds read low 1.01 | locus YJL129C, strain trk1, active compounds read low 1.01 | locus YJL134W, strain LCB3, active compounds read low 1.01 | locus YJL154C, strain vps35, active compounds read low 1.01 | locus YJL164C, strain tpk1, active compounds read low 1.06 | locus YJL166W, strain qcr8, active compounds read low 1.01 | locus YJL168C, strain set2, active compounds read low 0.978

Source: PubChem BioAssay AID1159580 (chemical genetic matrix, 2015)
